Test results reported in PubChem BioAssay (NCATS).
Where “and” joins values, the source holds several entries; their conditions need not be identical. Equal entries are not always repeated. Records with an inconclusive call do not appear. A number with no mark means an inactive call. Calls of active or inactive are those of the source. The call rests on the fitted dose curve; in most records, active means well fitted cell-killing curve with a large enough effect; inconclusive means small, poorly fitted or top-dose-only effect; inactive means no such curve, though single readings can be large or run the other way.

Assay: qHTS of pediatric cancer cell lines to identify multiple opportunities for drug repurposing: Primary screen for SJ-GBM2 cells (AID 1347091)
Settings: SJ-GBM2 viability, CellTiter-Glo luminescence, 48 h; series mostly up to 46 µM; activity change, negative = cytotoxic: at the top concentration
Excerpt: Drug repurposing or repositioning has been offered as a strategy for drug development in oncology programs. This approach has special potential for childhood cancers and other rare or orphan diseases, where the expected return on new drug development has been a disincentive to pharmaceuticals.
In this project we exploit the poly-pharmacology of drugs to discover new indications via phenotypic screening of a panel of 19 well-characterized cell lines derived from solid tumors seen in children and adolescents. The goal is to identify approved drugs with previously unrecognized anticancer properties that has the potential to reveal new mechanisms and biological processes involved in carcinogenesis or drug resistance. We employed a titration-based paradigm (quantitative high-throughput screening or qHTS), where all compounds were tested at multiple concentrations for their effect on cell viability. Concentration-response curves (CRCs) were derived directly from the primary screen, and both potency and efficacy values were used to identify compounds with robust bioactivity profiles. We screened the NIH Chemical Genomics Center (NCGC) Pharmaceutical Collection (NPC) and Mechanism Interrogation Plate (MIPE) small molecule collections of approved and investigational compounds against these cell lines; and measured metabolically active cells after 48 hours of compound treatment as a proxy for cell viability.
Assay Submitter: Nathalia J. Martinez, National Center for Advancing Translational Sciences, National Institutes of Health, Rockville, MD, USA; email: natalia.martinez@nih.gov
[1] Shen, M et al. Quantitative high-throughput phenotypic screening of pediatric cancer cell lines identifies multiple opportunities for drug repurposing. Oncotarget 2017 Dec 19;9(4):4758-4772. PMID 29435139.
The cells were obtained from University of North Carolina (UNC), Pediatric Preclinical Testing Program (PPT), and Coriell Institute (CI).
qHTS cell viability assay:
Cells were assayed in growth media at a density of 500-1,000 cells/well. Five microliters of cells were dispensed into 1,536-well, white, solid-bottom, TC-treated plates (Greiner Bio One) using a multidrop dispenser and incubated at 37 degrees C, 5% CO2, under a humidified atmosphere for 5 hours. Twenty-three nanoliters of compounds and controls (neutral control DMSO or positive control bortezomib at final concentration of 2.3 µM) were subsequently transferred by Kalypsys pintool. For primary screens, the MIPE collection was tested at 11-point dilutions (final concentrations range from 0.78 nM to 46 µM) and the NPC collection at 8-point dilutions (final concentrations range from 0.59 nM to 46 µM). Compounds tested in follow-up screens were assayed at 11-point dilutions. Cells were incubated for 48 hours, followed by addition of 3 uL of CellTiter-Glo (Promega). After a 15 min incubation at room temperature, samples were analyzed for luminescence intensity using a ViewLux High-throughput CCD imager equipped with clear filters.
Potency means the concentration at half of the fitted maximal effect.

| Compound | Potency | activity change, negative = cytotoxic |
| --- | --- | --- |
| COCCOc1nc(-c2ccc(Cl)c(Cl)c2)n(-c2ccc(NC(=O)CCl)cc2)n1 | 16.6 µM (active) | – |
| O=C(NCCN1CCOCC1)c1ccc(Cl)cc1 | – | 4.44% |
| CC=CC(=O)N(CC)c1ccccc1C | – | -10.6% |
| Cc1[nH]c(C=C2C(=O)Nc3ccc(S(=O)(=O)Cc4c(Cl)cccc4Cl)cc32)c(C)c1C(=O)N1CCC[C@H]1CN1CCCC1 | 0.0332 µM (active) | – |
| CC(=O)Nc1ccc([C@H](C)C(=O)Nc2ncc(C(C)C)s2)cc1 | 0.743 µM (active) | – |
| COc1cccc2c1CCCC2CCCN1CCN(C2CCCCC2)CC1 (stereo not given) | 18.7 µM (active) | – |
| O=C1NC(=O)C(=Cc2ccc(-c3ccc(F)cc3)o2)S1 | – | -0.793% |
| O=C(O)c1ccccc1C(=O)Nc1ccc(-c2ccccc2)cc1 | – | 10.3% |
| O=C(NCc1ccncc1)C12C[C@H]3C[C@@H](C1)CC(c1ccc(Cl)cc1)(C3)C2 | 20.9 µM (active) | – |
| CON=C(C(=O)N[C@@H]1C(=O)N2C(C(=O)OCOC(=O)C(C)(C)C)=C(C=Cc3scnc3C)CS[C@H]12)c1csc(N)n1 | – | 23.3% |
| CC[C@H]1OC(=O)[C@H](C)[C@@H](O[C@H]2C[C@@](C)(OC)[C@@H](O)[C@H](C)O2)[C@H](C)[C@@H](O[C@@H]2O[C@H](C)C[C@H](N(C)C)[C@@H]2O)[C@](C)(O)C[C@@H](C)CN(C)[C@H](C)[C@@H](O)[C@]1(C)O | – | 4.42% |
| CC(=O)c1ccc(S(=O)(=O)NC(=O)NC2CCCCC2)cc1 | – | 11% |
| OC[C@H]1O[C@@H](Oc2cc(O)cc(C=Cc3ccc(O)cc3)c2)[C@H](O)[C@@H](O)[C@H]1O | – | 8.79% |
| CC(C)n1nc(-c2ccc3oc(N)nc3c2)c2c(N)ncnc21 | 0.0019 µM (active) | – |
| O=C(Nc1c(Cl)cncc1Cl)c1ccc(OC(F)F)c(OCC2CC2)c1 | – | 14.1% |
| O=C(O)C(O)Cc1ccc(O)c(O)c1 (stereo not given) | – | -20% |
| CC(C)C[C@H](CC(=O)O)C(=O)N[C@@H](Cc1c[nH]c2ccccc12)C(=O)N[C@@H](C)c1ccccc1 | 3.72 µM (active) | – |
| O=C(O)C=Cc1ccc(O)c(O)c1 | – | -4.76% |
| Cc1nnc(C(C)C)n1C1C[C@H]2CC[C@@H](C1)N2CC[C@H](NC(=O)C1CCC(F)(F)CC1)c1ccccc1 (stereo not given in full) | – | 5.34% |
| O=C(CCCCCCC(=O)Nc1ccccc1)NO | 1.33 µM (active) and 1.87 µM (active) | – |

| Compound | Potency | activity change, negative = cytotoxic |
| --- | --- | --- |
| CS(=O)c1ccc(-c2nc(-c3ccc(F)cc3)c(-c3ccncc3)[nH]2)cc1 (stereo not given) | 42.9 µM (active) | – |
| COc1ccccc1N1CCN(CCCNc2cc(=O)n(C)c(=O)n2C)CC1 | – | 12.4% |
| Clc1cc(Cl)cc(CNc2ncncc2-c2ccc3c(c2)OCO3)c1 | 18.7 µM (active) | – |
| NC(N)=Nc1nc(CSCC/C(N)=N/S(N)(=O)=O)cs1 | – | 12.2% |
| O=C(NOCC(O)CO)c1cc(Br)c(F)c(F)c1Nc1ccc(I)cc1F (stereo not given) | – | -2.46% |
| NS(=O)(=O)c1cccc2c1C(=O)c1cccc(O)c1C2=O | 0.59 µM (active) | – |
| COc1ccc(-c2oc3c(CC=C(C)C)c(OC4O[C@H](CO)[C@@H](O)[C@H](O)[C@@H]4O)cc(O)c3c(=O)c2OC2O[C@@H](C)[C@H](O)[C@@H](O)[C@@H]2O)cc1 (stereo not given in full) | 18.7 µM (active) | – |
| Cc1cccc(C)c1OCC(C)N (stereo not given) | – | 13.1% |
| CC(=NNC(=S)N1CCC1)c1ccccn1 | 0.0209 µM (active) | – |
| C=C1C(=O)[C@@]23C(CC[C@@H]1[C@H]2O)[C@@]12CO[C@]3(O)[C@@H](O)[C@@H]1C(C)(C)CC[C@@H]2O (stereo not given in full) | 8.33 µM (active) | – |
| C[N+]1(C)[C@@H]2CC(OC(=O)[C@H](CO)c3ccccc3)C[C@H]1[C@H]1O[C@@H]12 (stereo not given in full) | – | 0.284% |
| O=C1C(Cl)=C(NCCN2CCOCC2)C(=O)c2ncccc21 | 6.62 µM (active) | – |
| COc1cc(O)c2c(c1)C(=O)c1cc(C)cc(O)c1C2=O | – | 3.65% [at 16.1 µM] |
| CN1CCN(CCOc2cc(OC3CCOCC3)c3c(Nc4c(Cl)ccc5c4OCO5)ncnc3c2)CC1 | 9.35 µM (active) | – |
| CCc1ccc(OCc2ccccc2C(=O)Nc2ccc3nc(C)cc(N)c3c2)cc1 | 23.5 µM (active) | – |
| Cc1ccc(Nc2cc(-c3cccc(N4C(=O)c5ccccc5C4=O)c3)ncn2)cc1NS(C)(=O)=O | – | -0.851% |
| O=c1cc(CN2CCOCC2)occ1OCCCCCSc1ccnc2cc(C(F)(F)F)ccc12 | 1.32 µM (active) | – |
| Cc1c[nH]c(C=C2C(=O)Nc3ccccc32)c1CCC(=O)O | 18.7 µM (active) | – |
| N[C@H](CSC(c1ccccc1)(c1ccccc1)c1ccccc1)C(=O)O | 5.26 µM (active) | – |
| Cc1nc(N)sc1-c1ccnc(Nc2ccc(N3CCOCC3)cc2)n1 | 2.35 µM (active) | – |
